Reference: PubChem BioAssay (Tox21)
Results filed as inconclusive are left out. Unmarked numbers belong to inactive results. The source made the active and inactive calls. Calls come from the whole dose curve; as a rule, active = well fitted activation curve with a large enough effect in the repeat runs; inconclusive = weak or mixed curves; inactive = flat fitted curve, though single readings scatter.
% is set by controls: 0 for no effect and ±100 for the full control effect; potency is the fitted concentration of half-maximal effect.

Experiment: A CellTox Green Cytotoxicity Assay to monitor cytotoxicity in HEK293 cells - 32 hour (AID 1224881); note: nearly all actives have a fitted effect of over 40% in size
Conditions: CellTox Green fluorescence; series mostly up to 76.8 µM; cytotoxicity increase: at the top concentration
Text: National Center for Advancing Translational Sciences [NCATS]
NIH Chemical Genomics Center [NCGC]
U.S. Environmental Protection Agency [EPA]
National Institutes of Environmental Health Sciences [NIEHS]
National Toxicology Program [NTP]
Cell-based models are critical for drug discovery. Determining the natural cytotoxic effects resulting from test compounds is an essential research activity. A CellTox Green Cytotoxicity Assay to monitor cytotoxicity in real time of continues cell culture during 40 hours of the compound treatment was used to screen Tox21 10K library compounds in Hek293 cells. CellTox Green Cytotoxicity Assay is a nonlytic, homogeneous, biofluorescent method to measure cytotoxicity in cell culture after experimental manipulation. The assay system uses a proprietary asymmetric cyanine dye that is excluded from viable cells but preferentially stains the dead cell's DNA. […] Viable cells produce no appreciable increases in fluorescence. Therefore, the fluorescence signal produced by the binding interaction with dead cell DNA is proportional to cytotoxicity.
The mixture of Hek293 cell suspension and reagents were dispensed at 600cells/6 ul/well in 1536-well tissue culture treated black solid bottom plates using a Multidrop dispenser. After the assay plates were incubated at a 37 C/5% CO2 incubator for 5 hours, 23 nL of compounds dissolved in DMSO, positive and negative controls was transferred to the assay plate by a pintool work station. The plates were incubated at 37 C for 40 hours. The fluorescence intensity were measured at 0h, 8h, 16h, 24h, 32h and 40h time points using ViewLux plate reader during compound treatment.
With CCCCc1nc2cccnc2n1Cc1ccc(-c2ccccc2-c2nnn[nH]2)cc1 the “cytotoxicity increase” value was 0.141%.
In the case of CCc1c(C(=O)NN2CCCCC2)nn(-c2ccc(Cl)cc2Cl)c1-c1ccc(Br)cc1, the “cytotoxicity increase” value is reported as -8.37%.
In the case of CCN(CC)c1ccc2c(-c3ccccc3C(=O)O)c3ccc(=[N+](CC)CC)cc-3oc2c1, the Potency is reported as 24.5 µM (active).
For O=C1CCC(=O)O1, the “cytotoxicity increase” value was -2.22%.
With C=C(C)C(=O)OCCO the “cytotoxicity increase” value was -10.7%.
In the case of CC(=O)NO, the “cytotoxicity increase” value is reported as 3.31% [at 35.3 µM].
With CCOc1ccc(N=Nc2ccc(/C=C/c3ccc(N=Nc4ccc(OCC)cc4)cc3S(=O)(=O)O)c(S(=O)(=O)O)c2)cc1 the “cytotoxicity increase” value was -39.8%.
In the case of NS(=O)(=O)c1ccc(N2CCCCS2(=O)=O)cc1, the “cytotoxicity increase” value is reported as -5.62% [at 35.3 µM].
For Cc1c(N)cccc1[N+](=O)[O-], the “cytotoxicity increase” value was -8.47%.
With CC[N+](C)(CC)CCOC(=O)C(O)(c1ccccc1)C1CCCCC1 (stereo not given) the “cytotoxicity increase” value was -7.59% [at 35.3 µM].
In the case of Cc1cc(N)c2cc(NC(=O)Nc3ccc4nc(C)cc(N)c4c3)ccc2n1, the “cytotoxicity increase” value is reported as -37.8% [at 35.3 µM].
For Cc1cccc(Nc2ccccc2)c1, the Potency was 34.7 µM (active).
For COc1cc2nc(Cl)nc(N)c2cc1OC, the “cytotoxicity increase” value was -23% [at 35.3 µM].
For CCOc1ccc(N)c([N+](=O)[O-])c1, the “cytotoxicity increase” value was -3.09%.
In the case of CCN(CC)CCNC(=O)c1cc(Br)c(N)cc1OC, the “cytotoxicity increase” value is reported as -0.346% [at 35.3 µM].
With COc1ccc(S(=O)(=O)N2C(=O)[C@@](c3ccccc3OC)(N3C[C@H](O)C[C@H]3C(=O)N(C)C)c3cc(Cl)ccc32)c(OC)c1 the “cytotoxicity increase” value was 1.4%.
With c1ccc(-c2ccccn2)nc1 the “cytotoxicity increase” value was -1.55%.
In the case of O=C1C(O)=C(O)C(=O)C(O)=C1O, the “cytotoxicity increase” value is reported as -22% [at 35.3 µM].
For C[Si](C)(CCCN)O[Si](C)(C)CCCN, the “cytotoxicity increase” value was -15.4%.
For C=C(C)C(=O)OCCOCC, the “cytotoxicity increase” value was 5.03%.
With CCCCCCc1ccc(-c2ccc(C#N)cc2)cc1 the “cytotoxicity increase” value was -4.2%.
For O=C(O)C(S)C(S)C(=O)O (stereo not given), the “cytotoxicity increase” value was -2.95% [at 35.3 µM].
With CCCCC1=NC2(CCCC2)C(=O)N1Cc1ccc(-c2ccccc2-c2nn[nH]n2)cc1 the “cytotoxicity increase” value was -1.24% [at 35.3 µM].
For CCOC(=O)C(F)(F)F, the “cytotoxicity increase” value was -3.51%.
For Nc1ccccc1S(=O)(=O)c1ccccc1, the “cytotoxicity increase” value was -3.68%.
For c1ccc(C(O[C@H]2CCCN(CCc3ccc4c(c3)OCO4)C2)c2ccccc2)cc1, the “cytotoxicity increase” value was -8.34% [at 35.3 µM].
With CC(C)(COC(=O)c1ccccc1)COC(=O)c1ccccc1 the “cytotoxicity increase” value was 1.86%.
With COc1ccc2cccc(CCNC(C)=O)c2c1 the “cytotoxicity increase” value was 1.33% [at 35.3 µM].
With CCCCCCCCCCCCCCCCOS(=O)(=O)O the Potency was 21.3 µM (active).
With CN1CCC(=C2c3ccccc3Sc3ccccc32)CC1 the “cytotoxicity increase” value was 13.3% [at 35.3 µM].
With COc1cc2nc(N(C)CCCNC(=O)C3CCCO3)nc(N)c2cc1OC (stereo not given) the “cytotoxicity increase” value was 1.01% [at 35.3 µM].
In the case of CCCCO, the “cytotoxicity increase” value is reported as -1.73%.
With C=CCOC(=O)CCC1CCCCC1 the “cytotoxicity increase” value was 13.2%.
With C#C[C@]1(O)CC[C@H]2[C@@H]3CCc4cc(OC5CCCC5)ccc4[C@H]3CC[C@@]21C the “cytotoxicity increase” value was 25.7% [at 35.3 µM].
For C=C(C)C(=O)OCC, the “cytotoxicity increase” value was -1.45%.
In the case of CC(C)OC(=O)C(C)N(C(=O)c1ccccc1)c1ccc(F)c(Cl)c1 (stereo not given), the “cytotoxicity increase” value is reported as 20%.
For CCCn1cnc2c1c(=O)n(CCCCC(C)=O)c(=O)n2C, the “cytotoxicity increase” value was -9.6% [at 35.3 µM].
For N=c1ccn2c(n1)O[C@H]1[C@H](O)[C@@H](CO)O[C@H]12, the “cytotoxicity increase” value was -8.58%.
With CCCCCCCCCc1ccc(OCCOCCO)cc1 the Potency was 14.5 µM (active).
With CO[C@@H]1[C@H](OC(=O)/C=C/C=C/C=C/C=C/C(=O)O)CC[C@]2(CO2)[C@H]1[C@@]1(C)O[C@@H]1CC=C(C)C the “cytotoxicity increase” value was 3.85%.
